{
  "source": "the supplement of paper PMC10515830",
  "note": "Structures can show the parent of a compound that is named as a salt.",
  "data": [
    {"test_system": "Danio rerio larvae (5 dpf)", "experiment": "difference in combined optomotor response to red, green and blue moving lines vs DMSO (percentage points); higher = stronger optomotor response than DMSO", "conditions": "10 µM; exposure time 6 h", "summary_of_the_method": "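Wild-type 5 dpf zebrafish larvae in 96-well plates were given 100 µL egg water containing library compound at 10 µM final for 6 h. After 3 h of exposure, plates at 28.5 ℃ were photographed every 6 s during a 3-h programme of moving lines and 100 ms, 400Hz tones. Z-LaP Tracker (a DeepLabCut model) quantified each behaviour, averaged over 48 larvae per compound. Values are the compound mean minus the DMSO-vehicle control, in percentage points.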", "values": [
      {"smiles": "CN(C)C(=O)Oc1ccc[n+](C)c1", "note": "[Pyridostigmine (bromide)]", "difference": 2.09},
      {"smiles": "O=[N+]([O-])O[C@H]1CO[C@H]2[C@@H]1OC[C@H]2O[N+](=O)[O-]", "note": "[Isosorbide Dinitrate]", "difference": 5},
      {"smiles": "CN1[C@@H]2CC[C@H]1C[C@@H](OC(=O)C(CO)c1ccccc1)C2", "note": "(stereo partly specified) [Atropine]", "difference": -1.56},
      {"smiles": "N[C@@H]1C[C@H]1c1ccccc1", "note": "[Tranylcypromine (hydrochloride)]", "difference": 1.86},
      {"smiles": "C[C@H](N)[C@H](O)c1ccc(O)c(O)c1", "note": "[Levonordefrin]", "difference": -0.226},
      {"smiles": "O=c1[nH]c2ccccc2n1C1CCN(CCCC(c2ccc(F)cc2)c2ccc(F)cc2)CC1", "note": "[Pimozide]", "difference": -13.5},
      {"smiles": "C=CCN1CC[C@]23c4c5ccc(O)c4O[C@H]2[C@@H](OCCOCCOCCOCCOCCOCCOCCOC)CC[C@@]3(O)[C@H]1C5", "note": "[Naloxegol (oxalate)]", "difference": -4.82},
      {"smiles": "C[C@]12CC[C@H](O)CC1=CC[C@@H]1[C@@H]2CC[C@]2(C)C(=O)CC[C@@H]12", "note": "[Dehydroepiandrosterone]", "difference": 6.05},
      {"smiles": "Cc1cccc([C@H](C)c2c[nH]cn2)c1C", "note": "[Dexmedetomidine (hydrochloride)]", "difference": -16.9},
      {"smiles": "O=P1(N(CCCl)CCCl)NCCCO1", "note": "(stereo unspecified) [Cyclophosphamide (hydrate)]", "difference": 2.91},
      {"smiles": "COc1cc([C@@H]2c3cc4c(cc3[C@H](O)[C@H]3COC(=O)[C@H]23)OCO4)cc(OC)c1OC", "note": "[Podophyllotoxin]", "difference": 7.28},
      {"smiles": "CC1=C[C@]23C(=O)[C@@H](C=C(CO)[C@@H](O)[C@]2(O)[C@H]1O)[C@H]1[C@@H](C[C@H]3C)C1(C)C", "note": "[Ingenol]", "difference": -0.622},
      {"smiles": "O=P1(NCCCl)OCCCN1CCCl", "note": "(stereo unspecified) [Ifosfamide]", "difference": 2.77},
      {"smiles": "Cn1c(CCCC(=O)O)nc2cc(N(CCCl)CCCl)ccc21", "note": "[Bendamustine (hydrochloride)]", "difference": -1.37},
      {"smiles": "CC(C)C[C@H]1C(=O)N2CCC[C@H]2[C@]2(O)O[C@](NC(=O)[C@@H]3C[C@@H]4c5cccc6[nH]cc(c56)C[C@H]4N(C)C3)(C(C)C)C(=O)N12.CC(C)[C@@]1(NC(=O)[C@@H]2C[C@@H]3c4cccc5[nH]cc(c45)C[C@H]3N(C)C2)O[C@@]2(O)[C@@H]3CCCN3C(=O)[C@H](Cc3ccccc3)N2C1=O.CC(C)[C@H]1C(=O)N2CCC[C@H]2[C@]2(O)O[C@](NC(=O)[C@@H]3C[C@@H]4c5cccc6[nH]cc(c56)C[C@H]4N(C)C3)(C(C)C)C(=O)N12.CCC(C)[C@H]1C(=O)N2CCC[C@H]2[C@]2(O)O[C@](NC(=O)[C@@H]3C[C@@H]4c5cccc6[nH]cc(c56)C[C@H]4N(C)C3)(C(C)C)C(=O)N12", "note": "[Ergoloid (mesylates)]", "difference": -3.42},
      {"smiles": "CCN(C(C)=O)c1cccc(-c2ccnc3c(C#N)cnn23)c1", "note": "[Zaleplon]", "difference": -10.8},
      {"smiles": "O=C(O[C@H]1C[N+]2(CCCOc3ccccc3)CCC1CC2)C(O)(c1cccs1)c1cccs1", "note": "[Aclidinium (bromide)]", "difference": -3.58},
      {"smiles": "CC(C)C[C@H]1C(=O)N2CCC[C@H]2[C@]2(O)O[C@](NC(=O)[C@@H]3C=C4c5cccc6[nH]c(Br)c(c56)C[C@H]4N(C)C3)(C(C)C)C(=O)N12", "note": "[Bromocriptine (mesylate)]", "difference": -3.6},
      {"smiles": "CC[C@@H](C(N)=O)N1CCCC1=O", "note": "[Levetiracetam]", "difference": 4.89},
      {"smiles": "O=C(O)CCCc1ccc(N(CCCl)CCCl)cc1", "note": "[Chlorambucil]", "difference": -10.5},
      {"smiles": "N[C@@H](Cc1ccc(N(CCCl)CCCl)cc1)C(=O)O", "note": "[Melphalan]", "difference": 7.41},
      {"smiles": "C[N+]1(C)CCCC(OC(=O)C(O)(c2ccccc2)c2ccccc2)C1", "note": "(stereo unspecified) [Mepenzolate (bromide)]", "difference": -1.25},
      {"smiles": "CCOC(=O)c1cncn1[C@H](C)c1ccccc1", "note": "[Etomidate]", "difference": -19.2},
      {"smiles": "COc1cc2c(cc1OC)C1CC(=O)C(CC(C)C)CN1CC2", "note": "(stereo unspecified) [Tetrabenazine]", "difference": -3.98},
      {"smiles": "C#CCN(C)[C@H](C)Cc1ccccc1", "note": "[R-(-)-Deprenyl (hydrochloride)]", "difference": 1.17},
      {"smiles": "Nc1ncnc2c1ncn2CCOCP(=O)(O)O", "note": "[Adefovir]", "difference": 6.79}
    ]}
  ]
}
